Whole data set: some 59,000 sequences, median the read-out near -0.00055, cut for the lowest 2% near -2. This is one part of a sample in which the lowest values are shown more often than they occur.

The test is described as follows: Identification of proteins required for the processing of the EWS-FLI1 nascent transcript.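 Also: robust z of luciferase light less the median z of siRNAs with the same seed.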 Particulars: TC32 Ewing sarcoma NR0B1-luc vs CMV-luc (EWS-FLI1 target promoter against control promoter), 48 h; screened at 20 nM (by protocol). In short, it runs like this:
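Three siRNAs per gene, each in a separate well at 20 nM, were transfected into TC32 cells bearing either reporter construct. Luminescence was measured two days on, and per-gene comparison relied on seed-corrected Z values.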
In turn, GACGGCAUCAAUCAGGUCC against PYCR1 returned a seed-corrected z-score of 0.0435. Take UUUGUGAUCUUGGUGAGGU against SHBG: the seed-corrected z-score was -0.0288.

On to UUCCUUAGCACCAUUGAUG against MMADHC, for which the seed-corrected z-score is 1.09. Sequence UCAAUAACCAUGAAGAUGC against FAM162A had a seed-corrected z-score of 0.76. The result for AUAUUUGCAACCUGCAUUC against SPG7 reads -0.324; that for AGGCUGAUGACUCCUAUCC against SSTR3, 0.317. UUCCUUCUCGUCGUCGUAG against SERPINH1 displayed a seed-corrected z-score of -0.218. For UGUCGUCAAAGUAUAAUCG against ETV5, the seed-corrected z-score was -2.12. In turn, UCAAAUACUGGUCGAAUUC against SOX7 registered a seed-corrected z-score of 0.0233. As for UUACACUCAAGAAGAUUUC against GPR141, the seed-corrected z-score was -0.389.

In turn, UCACGAAGGAGUCUAUUCC against PRTN3 came in with a seed-corrected z-score of -3.15. UAAGGCUUUAGUGAGCUCU against FXN yielded a seed-corrected z-score of 0.805. To UAACCUAUCAUAUUGGUAG against DDX17 belongs 0.216; to UCAGGAACACCGAGUACUC against S100A5, -0.776; to UUUUUGGGUUGUGCGAUGG against CLDN8, -0.531.

Turning to UCAUUGUCCGAUGCCUUGG against SLCO1B3, the seed-corrected z-score turned out to be -0.953. UUCUUGCCUAGACAGCACC against JAK1: the seed-corrected z-score is 0.139.

Take UAGAGUUUCGGUUUAAAUG against RBBP5: the seed-corrected z-score was 0.215. To UUUGAUUAAAAGGUCUCUG against PIGX belongs -1.29; to UUCUGUAUUCUUCAGCGUG against OR4C16, -0.379; to AGCUUGUAAACACUUCUGC against RGN, -2.52. AAAUCGAUAAUCACUUAGG against ZNHIT6 had a seed-corrected z-score of 0.142. The result for UCUGUGUAGCUCGGACACC against OR7E24 reads -0.966.

Turning to UCUGUCUAAAUAACUUAUU against NAT8L, the seed-corrected z-score is -0.913. UCGGAAUAAAUUGAGCUGC against API5 had a seed-corrected z-score of -16.5. To UUUUCAUAGAGGAUGAUCU against CRYBB2 belongs 1.03; to UAAGUUCACUGUUCCAUAU against EDEM2, 0.761. To UAUGGAGCAGGUAAUAGAG against ZNF311 belongs 0.514. Turning to UUGGUGGAUAUACUCAAUC against EXO5, the seed-corrected z-score is -2.07. The result for UCUGAAACAAUCCUCACUC against LINC00598 reads -0.139; that for AAACUCAUCACUCCAGUAC against PARP12, 0.00618; that for UCAGGAUGAUGUGUGGGAU against KRTAP5-11, -1.11.

For UUACUAGCUCCGGUGGCAC against KCNK4, the seed-corrected z-score was -0.0516.

UCUGGUUUUAGUAUUCUUA against NBEAL1 gave a seed-corrected z-score of -0.389. In the case of UAUCUUUCCUGGUAUGUCA against LPCAT3, the seed-corrected z-score was -0.533. For UUGAUGUACAGAUACCAGG against BTBD18, the seed-corrected z-score was -2.42. The result for UCUCGAACCUGGAGAAUGC against FAM109B reads 0.134. AUUGGUAUCCUAACUAUUC against EFHD1 showed a seed-corrected z-score of 0.876. To AAUCCUCUUAUGAAUAACG against ZNF331 belongs -0.158. For UCUUCUUAGACCUUUCGGG against PRPF38A, the seed-corrected z-score was -2.28. With UUUGGGUAAAUAAUCCUUU against C4orf45, the seed-corrected z-score was -1.15. Sequence UUCGAUGUCACAGGUCUGC against RGS14 yielded a seed-corrected z-score of -0.247. AAAGACUCCAUAUAGACGG against ROR1: the seed-corrected z-score was -0.522. UCACUUCCUAUUCCCAUGG against PALM3: the seed-corrected z-score was -1.4. UAUCGAACCAACCAGCAUC against MFSD4A: the seed-corrected z-score amounted to 1.1. UCUUGUCCAAGACUCCUUC against SMTN showed a seed-corrected z-score of -0.516. The sequence UGGAGUAUGAGUCCCAUUC against MTPAP displayed a seed-corrected z-score of -15.6. To UAUUGAAGCAACUAGGAUG against KIAA0754 belongs -0.869; to UGUCUGUUGAUGGCCAAGC against AMELX, 0.157. As to UCUUGGUACUGGAUGCAGC against LOC645166, the seed-corrected z-score stood at 1.33. UAGUCGUUCUUCUACAGCC against MBIP showed a seed-corrected z-score of 0.411. In the case of UGUCGAUCUAGGUACUGAC against SART3, the seed-corrected z-score is -0.192.

Turning to UUCUUUAGACUGUCCAGCG against KLHL6, the seed-corrected z-score is -2.04. UGCUGGGUCAGAUGUCUCC against ARHGAP9 gave a seed-corrected z-score of 0.0212. Turning to UGUUAUAGAAUGACGCACC against DNAH11, the seed-corrected z-score is -0.639.

In turn, UCUAGGAAAAGGACUCGGC against IKZF2 yielded a seed-corrected z-score of 0.168. ACUCGAAGCAUCUCGAUGG against HAS3 came in with a seed-corrected z-score of -0.313. For UCUUUUUGUAGGUCUCUGC against RCN3, the seed-corrected z-score is -3.02. Sequence UGAGUUGAAGGUCUGCCCG against MPND gave a seed-corrected z-score of -0.48. The result for UCGAUUAAAACCGCGAUCG against PPP2R1B reads -0.365; that for UGAUUGGUUACUGCCCAGG against TAS2R20, -4.87. In the case of UGAAGUAAUGGUGAGAGGG against CRYAB, the seed-corrected z-score was 0.664. Consider UGAUGAGCGACUCUCCUGG against C9orf142, for which the seed-corrected z-score is -0.422. With AAAGUCACGUUUUCCGCGC against RGS14, the seed-corrected z-score worked out at 0.981. UCUCUUCAGAGCGUGCACC against ANKRD54: the seed-corrected z-score came to -0.161. UUAGCUUCCUCCAAAAUGC against LOC342293 showed a seed-corrected z-score of 1.1. With UACUCUUCCAACGACAGGC against UQCC2, the seed-corrected z-score was 0.919.

AAAAGACCAAAGCCCAUGU against RPLP1 returned a seed-corrected z-score of -2.92. To UUUGUUAGUCAGGUAUUCC against CCDC121 belongs 2.03; to UAUUCGCACAGGCUGAUUC against BBS12, 0.0215. As to UUCGUAAGUGGUCCAGUUC against GSE1, the seed-corrected z-score is 1.07.

AAGUUGCUCAGAAACUUGG against WNT9B registered a seed-corrected z-score of -3.07. As to UUGUGGAACAUCAUGUCUU against ADCY6, the seed-corrected z-score came to 1.34.

Take UCUGGACACGGCUUAUUGC against C17orf58: the seed-corrected z-score worked out at 0.125. Regarding AUCCUCACCAUGGACAACG against CELA3A, the seed-corrected z-score is -0.518. With UUAACUUGUUGUAUUGCUG against CCDC109B, the seed-corrected z-score is 1.36.

Consider UGUAGCUGAAGAAUAUUCC against ZBTB24, for which the seed-corrected z-score is -2.4.

UUCAGCAUUUGAUUCAAUC against HTRA4 yielded a seed-corrected z-score of -0.127. Sequence UAUCGAUUUGGGUCGUAGC against GNL1 had a seed-corrected z-score of 0.128.

Regarding UUUCGGAAAUCUAGGCUGG against KANSL1, the seed-corrected z-score worked out at 1.62. AACCUGGUAAGUCUCGAUG against PPP2R2B: the seed-corrected z-score turned out to be -0.459. The result for AUAUGAUUCCCAAUUAAUG against TMEM119 reads 1.74; that for UGAAUAUCAACAGUCCCUC against ZNF731P, 0.959.

The sequence AUUAACAUAAUCUUGAUCC against CCNL2 displayed a seed-corrected z-score of -4.87.

Take UUUCCUUCUGCUCUCGUGC against RCAN3: the seed-corrected z-score is 0.855. Sequence UUCGGUGUCAAUAACUGUG against BCAS3 showed a seed-corrected z-score of -1.77. Take UUUCAAUCCUGUAAGGGUC against CDC23: the seed-corrected z-score was determined as 0.07.

Regarding AAAAGGAUUGCUGAAAUGG against LOC650293, the seed-corrected z-score was determined as 0.542.

Consider UAUUUGCGAAGUCAUGAGG against COPB1, for which the seed-corrected z-score was -3.25. The sequence AGCAGUAUAAAACAGGAGC against TIPARP yielded a seed-corrected z-score of 0.177. UGUAGUGACAUCUCCGCCU against MCFD2P1: the seed-corrected z-score was 0.515. UGGUUAGCAAUGCAUAUUC against SV2C registered a seed-corrected z-score of 0.364. Take UAGUUGUUCAGCGAGGUCC against CEP250: the seed-corrected z-score was -0.0255. Consider UGUAGUCACUUUCACAUUC against CCR2, for which the seed-corrected z-score is -2.02. With UUUCUCAUCAAAGAACUCC against PPP2R1A, the seed-corrected z-score was -0.546. As for UAUAUGAUUAACAAAACGG against XKR3, the seed-corrected z-score is 0.439.

UGAAAAUCACGAGAUUUCC against TEAD1: the seed-corrected z-score was 0.305. On to UCCAUCGUCAAUGUUAUCC against HNRNPH3, for which the seed-corrected z-score is -5.45. In turn, UUCUAUACCCAGUACAUGG against ZNF112 returned a seed-corrected z-score of 1.1. AAUCUAACAAAUGAAGGUG against EIF2A: the seed-corrected z-score is 0.719. UUCUGUUCUACCUCGCUUC against WDR60 returned a seed-corrected z-score of -1.36.

Consider ACAGUAAUCCAUAUGGAGG against GPR139, for which the seed-corrected z-score amounted to 0.177. Regarding UUCUUCAUCAGCUUAACCG against C1QTNF4, the seed-corrected z-score was -0.00119. For the sequence UCAACACCCAGGUAGCGGA against DUSP26, the seed-corrected z-score was -2.05. To ACGGCCUCCACUAUGUUUC against RPS26P31 belongs 0.368. Regarding AGAUCUACUACAGCCGUUC against RARS2, the seed-corrected z-score is 0.391. UACAGGUAGGAGUUGUCCU against PRKACG: the seed-corrected z-score was 0.0436. With UCUGUCUCCGCUUGGAGUG against FOS, the seed-corrected z-score was determined as 0.622.

AUCUUGGUCACUGGAGGCG against SFRP5 returned a seed-corrected z-score of -3.64. The result for UUCUGGAUGUGGUAGGGCC against ACSBG1 reads 0.963; that for UUCGUUGUCUCGAAGGGCU against TRAPPC2L, -2.92. In turn, AAAGUUGCUGGUGUGCUCC against NUTM1 registered a seed-corrected z-score of -1.38. In turn, UCUUUGAGCAGCUUCCAGC against SOX4 returned a seed-corrected z-score of -5.6. AACCAGUUAGAUUAUACGC against ATRNL1 yielded a seed-corrected z-score of -0.225. With UCAAUGUUCACCACACGGC against PLEKHH1, the seed-corrected z-score was -2.41. AAAGAUGCAACCAAUGCUC against CDK3 registered a seed-corrected z-score of -0.134. Sequence UGGAGAGUAUGGGUAGUCG against CDC34 had a seed-corrected z-score of -1.87. Take UUAGUUGCACCCAAAUCCA against CCDC17: the seed-corrected z-score was -2.22. The sequence UUUUGAUUAACUCGAGGAG against TSSK1B yielded a seed-corrected z-score of 0.323. For the sequence UUUCUGUCCAGGAAAUCUC against RWDD4, the seed-corrected z-score came out at -0.311. Take AAAAUUUCAUCCAUCAAUC against NUS1: the seed-corrected z-score is 0.0341. The result for UACAAUAAAAGAAGCAUCU against PIGY reads 0.157; that for UUCUUUACAGCAUGAGGGC against CCL25, 0.424.

As to UCGUGUAAAACAACAUGCG against AGMO, the seed-corrected z-score was -0.652. In turn, UUUAGAGGCAGGGAGAAGC against MT1XP1 displayed a seed-corrected z-score of -2.16. Consider AUUCGAAGUAGUUGUAGCC against FRY, for which the seed-corrected z-score came out at 0.623. The result for AUCGGUCACAAAUUGUGGG against ABCE1 reads -2.31; that for UGGUUGAUCAAUGCGAUAG against C11orf54, -0.331; that for AUAGUAAAACCAAUUACCC against OR2J2, -2.15. To UAUGUACAUGCAGCAGGCC against PVRL4 belongs -0.603; to UCUCCAAGAAGUUCACUGG against SOX6, 0.406. Regarding UGUGUUUAACCAGAGAUCC against RXRG, the seed-corrected z-score was 0.625. UCAAUGCUCAGGGAACUGC against C1orf216 showed a seed-corrected z-score of 2.53.

The record behind these values is PubChem BioAssay AID1159506 (National Center for Advancing Translational Sciences (NCATS), 2015).
